According to PubChem BioAssay:
Active and inactive are the calls of the source.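 Rule for the calls, unless noted: active = fluorescence slope higher than the sample average by over 3 SD (cut at about -0.22 in these data, passing the limit was not always enough); inactive = the rest.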

Legend:
[1] = inhibitors of TNFa-induced NFkB p65 translocation, primary screen, imaging, HUVEC, MLSMR starter and 10KST1 sets (AID 438;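 active = inhibition above 20% together with a positive visual image hit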;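 note: compound added about 3h40 before a 20 min TNFalpha stimulation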;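 for inhibition: signal is the nuclear over cytoplasmic p65 intensity ratio per well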); conditions: HUVEC TNFa-induced p65 nuclear translocation; cell count: measured here: nuclei count (cytotoxicity indicator), at 2.08 µM; inhibition: at 2 µM, stronger effect = higher value, 0% TNFa-plus-vehicle, 100% no-TNFa wells
[2] = reduction of polyQ htt aggregates in cells – imaging, exon1htt(103Q)mCFP cells, high-content imaging, primary screen (AID 483;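 active = visual image review flags a hit and inhibition of aggregation exceeds 20%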;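 note: compound exposure lasted 3 days before fixation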;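 for nuclei count: percent of the per-plate median nuclei count of sample wells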); conditions: exon1htt(103Q)mCFP cell line, aggregate imaging, at 2 µM; inhibition of aggregation: stronger effect = higher value; nuclei count: measured here: cell count, toxicity
[3] = endothelial E-selectin expression blockers – imaging, HUVEC, immunofluorescence, MLSMR starter and 10KST1 sets, primary screen (AID 487;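 active = visually confirmed hit in the image check and inhibition above 20%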;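 for inhibition: signal is fraction of cell area covered by stained E-selectin grains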;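 for nuclei count: 100% = median nuclei count of all wells on the same plate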); conditions: HUVEC TNFalpha-induced E-selectin immunofluorescence imaging, at 2 µM; inhibition: stronger effect = higher value; nuclei count: measured here: cell number, toxicity
[4] = molecular target: Voltage-gated potassium channel subunit beta-2 (Rattus norvegicus) (UniProt P62483); test: inhibitors of rat Kvbeta2 reductase activity – biochemical, NADPH fluorescence, primary screen (AID 622); conditions: recombinant KvBeta, 4-cyanobenzaldehyde reduction, at 10 µM, stronger effect = higher value;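 note: slope of raw intensity against log time taken from 70 to 1610 s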
Chain of Voltage-gated potassium channel subunit beta-2 (Rattus norvegicus) (P62483 whole entry, looked up): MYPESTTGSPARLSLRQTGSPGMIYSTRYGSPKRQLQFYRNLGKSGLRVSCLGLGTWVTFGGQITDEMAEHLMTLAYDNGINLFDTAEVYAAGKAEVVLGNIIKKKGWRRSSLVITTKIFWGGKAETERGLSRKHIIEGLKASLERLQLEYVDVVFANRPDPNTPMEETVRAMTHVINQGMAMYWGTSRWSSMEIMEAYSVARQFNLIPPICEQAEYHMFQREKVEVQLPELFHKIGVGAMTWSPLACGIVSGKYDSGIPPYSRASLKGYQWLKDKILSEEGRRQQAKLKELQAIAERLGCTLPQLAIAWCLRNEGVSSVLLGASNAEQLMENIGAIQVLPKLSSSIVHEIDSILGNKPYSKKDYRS

[5] = molecular target: Voltage-gated potassium channel subunit beta-2 (Rattus norvegicus) (UniProt P62483); test: enhancers of rat Kvbeta2 NADPH turnover – biochemical, NADPH fluorescence, primary screen (AID 623;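 active = NADPH fluorescence slope more negative than the mean of all samples by about 3 SD, 99.7% confidence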;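 note: fluorescence intensity change per second fitted from 20 to 320 s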); conditions: Recombinant KvBeta, NADPH fluorescence decrease slope, 10 min; at 10 µM; stronger effect = lower value
[6] = molecular target: Alpha-2C adrenergic receptor (Homo sapiens) (UniProt P18825); test: compounds altering alpha2C-coupled GIRK flux – cell-based, HEK293 alpha2C/GIRK1/2, thallium flux, primary screen (AID 624;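 active = fluorescence slope after compound addition differing from the mean of all screened samples at 99.7% confidence, in either direction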;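 note: slope of fluorescence ratio to pre-addition baseline per second over 15 to 24 s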); conditions: thallium flux BTC fluorescence, at 10 µM, actives lie on both sides
Chain of Alpha-2C adrenergic receptor (Homo sapiens) (P18825 whole entry, looked up): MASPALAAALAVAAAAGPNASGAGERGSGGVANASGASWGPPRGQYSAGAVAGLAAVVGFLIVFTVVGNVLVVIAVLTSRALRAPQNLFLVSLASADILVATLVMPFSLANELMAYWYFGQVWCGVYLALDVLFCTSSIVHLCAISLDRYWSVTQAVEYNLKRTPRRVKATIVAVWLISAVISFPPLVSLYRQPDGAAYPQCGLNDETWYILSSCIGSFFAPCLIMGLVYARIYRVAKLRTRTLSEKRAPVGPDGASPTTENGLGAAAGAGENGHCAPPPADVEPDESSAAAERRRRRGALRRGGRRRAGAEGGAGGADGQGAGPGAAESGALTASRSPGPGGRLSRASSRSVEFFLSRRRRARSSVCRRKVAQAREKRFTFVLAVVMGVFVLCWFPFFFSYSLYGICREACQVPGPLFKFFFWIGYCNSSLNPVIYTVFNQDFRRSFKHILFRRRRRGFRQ

[7] = blockers of RIG-like receptor reporter activation – cell-based, Sendai virus stimulus, luciferase, 10K MLSCN set, TLR/RLR signaling modifier project, primary screen (AID 602276;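 active = inhibition at or above 50% at 10 µM; inactive = inhibition below 50%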;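 note: firefly luciferase from ISG56 promoter only with Renilla not read in this screen; 0% = Sendai virus plus DMSO and 100% = medium plus DMSO without virus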); conditions: HEK293 RL24 IRF3 luciferase reporter, at 10 µM, stronger effect = higher value
[8] = TLR3 IRF3 reporter activation blockers – cell-based, poly I:C stimulus, luciferase, 10K MLSCN set, primary screen (AID 602277;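 active = inhibition of the reporter signal at or above 50%; inactive = inhibition below 50%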); conditions: HEK293-TLR3 RL24 IRF3 luciferase reporter, at 10 µM, stronger effect = higher value

Row | SMILES | cell count [1] | inhibition [1] | inhibition of aggregation [2] | nuclei count [2] [%] | inhibition [3] | nuclei count [3] [%] | fluorescence slope [4] | NADPH fluorescence slope [5] | slope [6] | inhibition [7] | inhibition [8]
1 | CCOC(=O)Cn1nnnc1C(C(C)C)N(Cc1cc2c(C)cc(C)cc2[nH]c1=O)C1CCCC1 (stereo not drawn) | 666 | -13.4% (inactive) | -17.6% (inactive) | 97.7 | 39.1% (inactive) | 106 | -0.498 (inactive) | 1.1e-05 (inactive) | 0.0076 (inactive) | -15.9% (inactive) | 10.4% (inactive)
2 | OCCn1c(-c2ccc3c(c2)OCO3)csc1=Nc1ccccc1 | 565 | 0.2% (inactive) | -0.6% (inactive) | 66.3 | -41.5% (inactive) | 112 | -0.59 (inactive) | -2.7e-05 (inactive) | 0.00284 (inactive) | -34% (inactive) | -121% (inactive)
3 | CCOC(=O)Cn1c(CN2CCN(c3cccc(Cl)c3)CC2)nc2c1c(=O)[nH]c(=O)n2C | 669 | 0% (inactive) | -3.2% (inactive) | 111 | 6.7% (inactive) | 120 | -0.583 (inactive) | -1.7e-05 (inactive) | 0.00641 (inactive) | 16.4% (inactive) | 32.5% (inactive)
4 | COc1ccc(N2CCN(CCCNC(=O)C3(S(=O)(=O)c4ccc(Cl)cc4)CC3)CC2)cc1 | 447 | -6.2% (inactive) | 8.8% (inactive) | 101 | -86% (inactive) | 115 | -0.565 (inactive) | 1.2e-05 (inactive) | 0.00533 (inactive) | -9.9% (inactive) | -1.93% (inactive)
5 | CCOc1ccc(N(CC(=O)OC)S(=O)(=O)c2ccc(OC)c(OC)c2)cc1 | 444 | 6.3% (inactive) | -1.6% (inactive) | 104 | 9.4% (inactive) | 101 | -0.455 (inactive) | 6.6e-05 (inactive) | 0.00363 (inactive) | -8.61% (inactive) | 15.5% (inactive)
6 | O=C(NCC12CC3CC(C1)CC(CNC(=O)N1CCCC1)(C3)C2)N1CCCC1 | 633 | 2.2% (inactive) | 3.3% (inactive) | 92.2 | -37.7% (inactive) | 112 | -0.463 (inactive) | -6e-05 (inactive) | 0.00588 (inactive) | 19.1% (inactive) | 22.9% (inactive)
7 | Cc1ccc(Cl)cc1N1CCN(C(=O)CN2C(=O)c3cccc4cccc2c34)CC1 | 771 | -7.2% (inactive) | -2.2% (inactive) | 89.4 | -11.6% (inactive) | 101 | -0.341 (inactive) | 4.7e-06 (inactive) | 0.0104 (active) | 9.95% (inactive) | 8.22% (inactive)
8 | O=C(c1ccc(Cl)s1)N1CCN(c2nc3ccccc3s2)CC1 | 721 | -17.3% (inactive) | -16.4% (inactive) | 104 | -31.6% (inactive) | 107 | -0.392 (inactive) | 2e-05 (inactive) | 0.00557 (inactive) | 8.1% (inactive) | 6.32% (inactive)
9 | CCCCCn1c(CN2CCN(C(=O)OCC)CC2)nc2c1c(=O)[nH]c(=O)n2C | 245 | 0.8% (inactive) | 10.4% (inactive) | 105 | 16.4% (inactive) | 78.3 | -0.564 (inactive) | 7.1e-06 (inactive) | 0.00615 (inactive) | 28.1% (inactive) | 19.9% (inactive)
10 | Cc1nc2ccccc2c(=O)n1CC(=O)N1CCOCC1 | 558 | -17.1% (inactive) | 11.6% (inactive) | 78.3 | 22.8% (inactive) | 89.9 | -0.503 (inactive) | -4.9e-05 (inactive) | 0.00461 (inactive) | 14.1% (inactive) | 13.2% (inactive)
11 | COCCNC(=O)CN1C(=O)CSc2ncccc21 | 673 | -6.7% (inactive) | -43.1% (inactive) | 115 | -62.1% (inactive) | 117 | -0.413 (inactive) | -1.6e-05 (inactive) | 0.00576 (inactive) | 11.1% (inactive) | 28.9% (inactive)
12 | C=CC(O)(C#CCN(CC)CC)c1ccccc1 (stereo not drawn) | 740 | -36% (inactive) | -18.5% (inactive) | 107 | -53.6% (inactive) | 110 | -0.596 (inactive) | -5e-05 (inactive) | 0.0061 (inactive) | 4.67% (inactive) | 11.4% (inactive)
13 | CCOC(=O)COc1ccc(C2NC(C(=O)O)CS2)cc1 (stereo not drawn) | 367 | -9.6% (inactive) | 9.8% (inactive) | 55.1 | -4.8% (inactive) | 97.6 | -0.381 (inactive) | -1.3e-05 (inactive) | 0.00376 (inactive) | 12.5% (inactive) | 13% (inactive)
